Z-score data for 27 molecules are collected here from PubChem BioAssay.

Assay [1] in a line: MELAS cybrid and Rieske KO viability enhancers – cell-based, MELAS cybrids, Rieske KO mouse fibroblasts, CellTiter-Glo, primary screen (AID 1508586;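 active = mean z-score across replicates of 1.96 or higher in either the MELAS or the Rieske mutant cell line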;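 also: test concentration not given here; z relative to plate mean and SD of compound and empty wells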). The following applies: low glucose. In general terms: In ATP-based viability assays light output follows the ATP content of the culture.
Assay [2] can be described thus: galactose survival enhancers in mitochondrial complex I cybrids – cell-based, galactose medium, ATP luminescence, primary screen (AID 1645843).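 Also: positive z means more ATP and so rescue of galactose-driven cybrid death.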 The following applies: complex I mutant cybrid cells, 72 h, stronger effect = higher value.
Where [3] appears, read: MELAS cybrid survival, CellTiter-Glo 48 h, stronger effect = higher value.
Where [4] appears, read: Rieske KO mouse fibroblast survival, CellTiter-Glo 72 h.

SMILES strings stand for the structures. The source made the active and inactive calls.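 The calls were made as follows, unless noted: active = z-score of at least 1.8 in each of two replicates, scored against plate mean and spread of sample wells; inactive = the rest.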

In the case of `COc1cccc(C(=O)N2CCN3C(=O)[C@H](C(C)C)NC(=O)[C@H]3C2)c1`, the z-score in assay [1] (setting [3]) is -0.0303 (inactive); in assay [1] (setting [4]), -0.513; in assay [2], 0.605 (inactive).
Take `CCOC(=O)c1nn(CC)c2c1CN(C(=O)Cn1nc(-c3ccccc3)c3ccccc3c1=O)CC2`: the z-score was -0.0607 (inactive) in assay [1] (setting [3]), 0.472 in assay [1] (setting [4]) and 0.925 (inactive) in assay [2].
On to `Cc1csc(-c2cc(C(=O)NCCN3CCCCC3)cc(S(=O)(=O)N3CCOCC3)c2)c1`, for which the z-score was 0.0708 (inactive) in assay [1] (setting [3]), -0.233 in assay [1] (setting [4]) and -0.485 (inactive) in assay [2].
As for `O=C1N[C@H](CO)C(=O)N2CCN(C(=O)c3ccc(F)cc3)C[C@H]12`, the z-score was 1.91 (inactive) in assay [1] (setting [3]), -0.948 in assay [1] (setting [4]) and -0.325 (inactive) in assay [2].
Regarding `CC(C)[C@@H]1NC(=O)[C@@H]2C[C@H](NC(=O)c3cccc(Cl)c3)CN2C1=O`, the z-score in assay [1] (setting [3]) is 9 (active); in assay [1] (setting [4]) it was -0.848; in assay [2], -0.675 (inactive).
On to `Cc1ccc2c(CC(=O)N3CC(=O)N(CC(C)C)CC(OCc4ccccn4)C3)cc(=O)oc2c1` (stereo unspecified), for which the z-score in assay [1] (setting [3]) is -0.0739 (inactive); in assay [1] (setting [4]) it was 0.0342; in assay [2], 0.435 (inactive).
In the same order, the values of `CC(C)CN1C[C@@H](CN2CCOCC2)C[C@@H](C(=O)N2CCCC2)C1` are -0.0982 (inactive), -0.607 and -0.485 (inactive).
For the molecule `COc1cccc(C(=O)N2CCN3C(=O)[C@@H]4C[C@@H](O)CN4C(=O)[C@H]3C2)c1`, the z-score in assay [1] (setting [3]) is -0.0988 (inactive); in assay [1] (setting [4]) it was 0.379; in assay [2] it was 0.555 (inactive).
Consider `O=C1CCCc2occ(C(=O)N3CC(=O)N(Cc4ccccc4)CC(OCc4ccccn4)C3)c21` (stereo unspecified), for which the figures for the z-score in assay [1] (setting [3]), in assay [1] (setting [4]) and in assay [2] were -0.412 (inactive), -0.733 and 2.83 (inactive), respectively.
In the same order, the values of `O=C1N[C@@H](COCc2ccccc2)C(=O)N2C[C@@H](NCc3cnn(-c4cccc(F)c4)c3)C[C@@H]12` are 1.94 (inactive), -0.436 and -0.845 (inactive).
Regarding `CC(C)N1C(=O)N(C)C2(CCN(Cc3ccc4c(c3)Cc3ccccc3-4)CC2)C1=O`, the z-score in assay [1] (setting [3]) is -0.247 (inactive); in assay [1] (setting [4]) it was -0.55; in assay [2], 0.225 (inactive).
Turning to `COC(=O)CN1C(=O)N(CCc2ccccc2)C2(CCN(Cc3ccc4c(c3)OCCO4)CC2)C1=O`, the values for the z-score in assay [1] (setting [3]), in assay [1] (setting [4]) and in assay [2] were -0.212 (inactive), -0.109 and 1.24 (inactive), respectively.
As for `O=C(CC1=CCCCC1)N1CCc2c(cc(-c3cccc(F)c3)c(=O)n2CCN2CCCCC2)C1`, the values for the z-score in assay [1] (setting [3]), in assay [1] (setting [4]) and in assay [2] were -0.288 (inactive), -0.152 and 0.55 (inactive), respectively.
In the case of `Cc1onc(-c2ccccc2)c1C(=O)N1CC(=O)N(Cc2ccccc2)CC(OCC2CC2)C1` (stereo unspecified), the z-score in assay [1] (setting [3]) is 0.442 (inactive); in assay [1] (setting [4]), -0.273; in assay [2], -1.6 (inactive).
For `COc1ccc(CN2C[C@@H](COc3cccc(C(F)(F)F)c3)C[C@@H](C(=O)NCC(C)C)C2)cc1OC`, the z-score in assay [1] (setting [3]) was -0.34 (inactive); in assay [1] (setting [4]), 0.0165; in assay [2], -1.45 (inactive).
With `CC(C)CN1CC(OCc2cccc(F)c2)CN(Cc2cccn2-c2ncccn2)CC1=O` (stereo unspecified), the z-score in assay [1] (setting [3]) was -0.291 (inactive); in assay [1] (setting [4]), -0.624; in assay [2], 0.085 (inactive).
With `COCCN1C(=O)N(C(C)C)C(=O)C12CCN(Cc1c(F)cccc1Cl)CC2`, the results for the z-score in assay [1] (setting [3]), in assay [1] (setting [4]) and in assay [2] were -0.424 (inactive), -0.375 and 2.07 (inactive), respectively.
For `CNS(=O)(=O)c1cc(NCc2cnc(C)[nH]2)cc(C(=O)Nc2ccc3c(c2)CCC3)c1`, the z-score in assay [1] (setting [3]) is -0.00503 (inactive); in assay [1] (setting [4]) it was -0.751; in assay [2], 0.02 (inactive).
In the same order, the values of `C[C@@H](OCc1ccccc1)[C@@H]1NC(=O)[C@H]2CN(C(=O)Oc3ccccc3)CCN2C1=O` are -0.153 (inactive), -0.114 and -1.46 (inactive).
Take `CN1CCCC1CCNC(=O)[C@H]1CNC[C@@H](COc2cccc(F)c2)C1` (stereo partly specified): the z-score in assay [1] (setting [3]) was -0.0942 (inactive); in assay [1] (setting [4]), 0.269; in assay [2], 1.83 (inactive).
As for `CCc1ccc(CNc2cnc3c(c2)c(NC(=O)c2cccnc2)c(C(=O)OC)n3CC(C)C)o1`, the z-score in assay [1] (setting [3]) is 3.75 (active); in assay [1] (setting [4]) it was 4.55; in assay [2], -1.67 (inactive).
Consider `O=C(c1nn(Cc2ccncc2)c2c1CN(Cc1ccsc1)CC2)N1CCCC1`, for which the z-score in assay [1] (setting [3]) was -0.1 (inactive); in assay [1] (setting [4]), 0.631; in assay [2] it was 0.36 (inactive).
Consider `NCCCC[C@@H]1NC(=O)[C@@H]2C[C@H](NC(=O)c3sccc3Cl)CN2C1=O`, for which the z-score in assay [1] (setting [3]) is -0.4 (inactive); in assay [1] (setting [4]), -0.67; in assay [2], -0.915 (inactive).
Turning to `CC(C)OCCNC1CCc2c(c(C(=O)N(C)Cc3ccccc3)nn2C)C1` (stereo unspecified), the z-score was 0.055 (inactive) in assay [1] (setting [3]), -0.804 in assay [1] (setting [4]) and 0.48 (inactive) in assay [2].
With `O=C(Cn1cnnn1)N1CC(=O)N(C2CCCCC2)CC(OCc2ccccc2)C1` (stereo unspecified), the z-score was -0.326 (inactive) in assay [1] (setting [3]), 0.527 in assay [1] (setting [4]) and 0.21 (inactive) in assay [2].
Consider `Cc1c(CN2CC(=O)N(Cc3ccccc3)CC(O)C2)c(=O)n(-c2ccccc2)n1C` (stereo unspecified), for which the z-score in assay [1] (setting [3]) is 0.325 (inactive); in assay [1] (setting [4]), -0.72; in assay [2], 0.83 (inactive).
With `Cc1[nH]cnc1CNc1cc(C(=O)Nc2cccc(N(C)C)c2)cc(S(=O)(=O)N2CCCC2)c1`, the z-score in assay [1] (setting [3]) is -0.329 (inactive); in assay [1] (setting [4]) it was -0.954; in assay [2] it was 0.055 (inactive).
